From PubChem BioAssay (EPA / NIEHS) come the findings set out here.

Each structure is given as a SMILES string. Results filed as inconclusive are left out. The source holds several records for some structures; these can differ, active in one and inactive in another. Active and inactive are the calls of the source. Rule for the calls, unless noted: active = hit-call score of the fitted dose curve at least 0.9, where 1 is the maximum; inactive = score below 0.9.

In general, AC50 refers to the midpoint of the concentration-response curve, whichever way the signal moves.

Read-out in assay [1]: Nuclear factor erythroid 2-related factor 2 (Homo sapiens) (UniProt Q16236)
Briefly: LTEA_HepaRG_NFE2L2: Life Technologies and Expression Analysis (LTEA) Assay for Nuclear factor erythroid 2-related factor 2 (NFE2L2) Transcription Factor using HepaRG (AID 2283527).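 For outcome: TaqMan qRT-PCR transcript level normalised to ACTB GAPDH and POLR2A housekeeping genes.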 The conditions noted are these: mRNA level, 48 h; actives raise or lower the signal. The method in brief:
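Differentiated human HepaRG cells in serum-free induction medium were exposed for 48 h to eight concentrations (top 100 uM, half-log dilutions, 0.5% DMSO), in duplicate. NFE2L2 mRNA was quantified by TaqMan qRT-PCR, normalized to ACTB, GAPDH and POLR2A, with bidirectional fitting versus DMSO.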

Read-out in assay [2]: succinate dehydrogenase complex iron sulfur subunit B (SDHB), SDHB (gene 6390)
The experiment in a line: LTEA_HepaRG_SDHB: Life Technologies and Expression Analysis (LTEA) Assay for succinate dehydrogenase complex iron sulfur subunit B (SDHB) using HepaRG (AID 2283528). Conditions: mRNA level, 48 h; actives raise or lower the signal. The method in brief: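 HepaRG cells (~100,000/well, plated 48 h) exposed in duplicate for 48 h in serum-free induction medium to 8-point half-log series from 100 uM in 0.5% DMSO; mRNA by qRT-PCR normalised to ACTB, GAPDH, POLR2A; bidirectional fit versus DMSO.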

Read-out in assay [3]: Signal transducer and activator of transcription 3 (Homo sapiens) (UniProt P40763)
Briefly: LTEA_HepaRG_STAT3: Life Technologies and Expression Analysis (LTEA) Assay for Signal transducer and activator of transcription (STAT3) using HepaRG (AID 2283529). Conditions: mRNA level, 48 h; actives raise or lower the signal. The method, boiled down: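 Differentiated human HepaRG cells in serum-free induction medium were exposed in duplicate for 48 h to eight half-log concentrations up to 100 uM in 0.5% DMSO. STAT3 mRNA was quantified by TaqMan qRT-PCR, normalized to ACTB, GAPDH and POLR2A, and fitted bidirectionally against DMSO.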

Read-out in assay [4]: solute carrier (SLCO1B1), SLCO1B1 (gene 10599)
The experiment in a line: LTEA_HepaRG_SLCO1B1: Life Technologies and Expression Analysis (LTEA) Assay for solute carrier (SLCO1B1) using HepaRG (AID 2283530). Conditions: mRNA level, 48 h; actives raise or lower the signal. The method, boiled down: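 Gain or loss of SLCO1B1 mRNA is fitted against the 0.5% DMSO vehicle in human HepaRG liver cells treated 48 h at up to 100 uM in half-log steps. Expression comes from qRT-PCR normalized to endogenous controls.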

Read-out in assay [5]: Transforming Growth Factor (TGFA), TGFA (gene 7039)
Briefly: LTEA_HepaRG_TGFA: Life Technologies and Expression Analysis (LTEA) Assay for Transforming Growth Factor (TGFA) using HepaRG (AID 2283532). Conditions: mRNA level, 48 h; actives raise or lower the signal. The method, boiled down: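 Differentiated human HepaRG cells, plated 48 h then switched to serum-free induction medium, were exposed in duplicate for 48 h to 8-point half-log series from 100 uM in 0.5% DMSO. TGFA mRNA measured by qRT-PCR, normalized to ACTB/GAPDH/POLR2A, bidirectional fit versus DMSO.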

Read-out in assay [6]: Transforming Growth Factor (TGFB1), TGFB1 (gene 7040)
The experiment in a line: LTEA_HepaRG_TGFB1: Life Technologies and Expression Analysis (LTEA) Assay for Transforming Growth Factor (TGFB1) Transporter using HepaRG (AID 2283533). Conditions: mRNA level, 48 h; actives raise or lower the signal. The method in brief:
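Expression change of TGFB1 in human HepaRG cells is measured after a 48 h chemical exposure, up to 100 uM in 0.5% DMSO vehicle. Curves are fitted in both directions relative to the DMSO baseline.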

Read-out in a further assay: TIMP1, TIMP1 (gene 7076)
The experiment in a line: LTEA_HepaRG_TIMP1: Life Technologies and Expression Analysis (LTEA) Assay for TIMP1 using HepaRG (AID 2283534). The conditions noted are these: mRNA level, 48 h; actives raise or lower the signal. The method in brief: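 We dosed human liver HepaRG cultures for 48 hours with up to 100 uM test chemical and measured TIMP1 expression by qRT-PCR. Activity in either direction is fitted relative to the 0.5% DMSO vehicle.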

Read-out in assay [7]: Tumor necrosis factor receptor 1 (TNFRSF1A), TNFRSF1A (gene 7132)
Briefly: LTEA_HepaRG_TNFRSF1A: Life Technologies and Expression Analysis (LTEA) Assay for Tumor necrosis factor receptor 1 (TNFRSF1A) using HepaRG (AID 2283535). Conditions: mRNA level, 48 h; actives raise or lower the signal. The method, boiled down: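 Expression of TNFRSF1A in human HepaRG liver cells was measured by qRT-PCR 48 h after chemical dosing (maximum 100 uM). Bidirectional curve fitting used 0.5% DMSO as baseline.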

Read-out in assay [8]: Cellular tumor antigen p53 (Homo sapiens) (UniProt P04637)
The experiment in a line: LTEA_HepaRG_TP53: Life Technologies and Expression Analysis (LTEA) Assay for Tumor Protein P53 (TP53) using HepaRG (AID 2283537). The conditions noted are these: mRNA level, 48 h; actives raise or lower the signal. The method, boiled down: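 Differentiated HepaRG cells in serum-free induction medium exposed 48 h in duplicate to 8 half-log concentrations, top 100 uM, 0.5% DMSO. TP53 mRNA by TaqMan qRT-PCR (Fluidigm), normalized to ACTB, GAPDH, POLR2A; fitted bidirectionally versus DMSO.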

Read-out in assay [9]: UDP glucuronosyltransferase (UGT1A1), UGT1A1 (gene 54658)
Briefly: LTEA_HepaRG_UGT1A1: Life Technologies and Expression Analysis (LTEA) Assay for UDP glucuronosyltransferase (UGT1A1) using HepaRG (AID 2283538). Conditions: mRNA level, 48 h; actives raise or lower the signal. The method in brief: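 HepaRG cells, 0.5% DMSO vehicle, 48 h exposure in serum-free induction medium to 8-point half-log series topping at 100 uM, in duplicate. UGT1A1 mRNA by Fluidigm qRT-PCR, normalized to ACTB/GAPDH/POLR2A; bidirectional fit versus DMSO.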

Read-out in assay [10]: UDP glucuronosyltransferase (UGT1A6), UGT1A6 (gene 54578)
Briefly: LTEA_HepaRG_UGT1A6: Life Technologies and Expression Analysis (LTEA) Assay for UDP glucuronosyltransferase (UGT1A6) using HepaRG (AID 2283539). The conditions noted are these: mRNA level, 48 h; actives raise or lower the signal. The method, boiled down: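 Endpoint is UGT1A6 transcript induction or loss in a human liver cell line, quantified by TaqMan qRT-PCR 48 h after dosing. Concentrations ran from 100 uM downward in half-log steps in 0.5% DMSO; activity was fitted in both directions versus vehicle.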

Read-out in assay [11]: X-box binding protein 1 (XBP1), XBP1 (gene 7494)
Briefly: LTEA_HepaRG_XBP1: Life Technologies and Expression Analysis (LTEA) Assay for X-box binding protein 1 (XBP1) using HepaRG (AID 2283540). Conditions: mRNA level, 48 h; actives raise or lower the signal. The method in brief: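 Human HepaRG monolayers receive test chemical for 48 h across an eight-point half-log series starting at 100 uM. XBP1 mRNA gain or loss is scored against DMSO by qRT-PCR.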

A short description of assay [12]: LTEA_HepaRG_LDH_cytotoxicity: Cytotoxicity Assessment in the Life Technologies and Expression Analysis (LTEA) Assay (AID 2283563; active = hit-call score of the fitted dose curve at least 0.9, where 1 is the maximum;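 for AC50: LDH activity released into spent culture medium as a marker of cell death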). The method, boiled down: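 Human HepaRG hepatic cells are treated with test chemicals for 48 h at up to 100 uM in 0.5% DMSO. Cytotoxicity is scored from medium LDH against the vehicle control.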
The nature of assay [13]: TOX21_p53_BLA_p2_viability: Viability Assessment in the Tox21 HCT-116 p53 Agonism Beta-lactamase Assay, Phase 2 (AID 2283591; active = hit-call score of the fitted dose curve at least 0.9, where 1 is the maximum;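 note: compound exposure lasted 16 h at 37 °C; actives lower the ATP signal meaning cytotoxicity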). The method in brief: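 HCT-116 p53-bla cells (4000/well) rested 5 h at 37C, then received compounds in DMSO (217-fold dilution) for 16 h at 37C, 5% CO2. After the CCF4 read, CellTiter-Glo was added; ATP luminescence was read after 30 min at room temperature.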

The target in assay [14] is Cellular tumor antigen p53 (Homo sapiens) (UniProt P04637). The experiment in a line: TOX21_p53_BLA_p2_ratio: Tox21 HCT-116 p53 Agonism Beta-lactamase Assay, Ratio, Phase 2 (AID 2283592; active = hit-call score of the fitted dose curve at least 0.9, where 1 is the maximum). The method in brief: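 An inducible beta-lactamase reporter in HCT116 cells signals p53 pathway activation. After 16 h chemical exposure at 37C, cells load CCF4-AM substrate for 2 h at room temperature; activity is the cleaved/uncleaved emission ratio relative to DMSO.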
Sequence of Cellular tumor antigen p53 (Homo sapiens) (P04637 whole entry, looked up): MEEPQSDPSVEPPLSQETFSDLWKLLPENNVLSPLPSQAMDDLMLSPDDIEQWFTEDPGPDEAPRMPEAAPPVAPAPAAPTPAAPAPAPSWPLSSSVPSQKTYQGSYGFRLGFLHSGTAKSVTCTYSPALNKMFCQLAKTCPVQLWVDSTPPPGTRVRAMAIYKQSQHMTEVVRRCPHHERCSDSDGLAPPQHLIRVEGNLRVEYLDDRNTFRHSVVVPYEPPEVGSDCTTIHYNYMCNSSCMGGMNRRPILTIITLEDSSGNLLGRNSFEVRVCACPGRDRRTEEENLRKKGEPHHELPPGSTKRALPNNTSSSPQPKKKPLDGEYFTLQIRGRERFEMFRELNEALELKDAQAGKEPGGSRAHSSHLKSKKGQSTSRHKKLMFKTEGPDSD

The nature of assay [15]: TOX21_p53_BLA_p3_viability: Viability Assessment in the Tox21 HCT-116 p53 Agonism Beta-lactamase Assay, Phase 3 (AID 2283593; active = hit-call score of the fitted dose curve at least 0.9, where 1 is the maximum;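 note: cells exposed to compound for 16 h before reading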). The method, boiled down:
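HCT-116 cells (4000/well) rested 5 h at 37C, then got DMSO compounds by pin tool (217-fold dilution) for 16 h at 37C, 5% CO2. After the bla read, CellTiter-Glo was added and luminescence read at 30 min, room temperature.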

Assay [16] deals with Cellular tumor antigen p53 (Homo sapiens) (UniProt P04637). The experiment in a line: TOX21_p53_BLA_p3_ratio: Tox21 HCT-116 p53 Agonism Beta-lactamase Assay, Ratio, Phase 3 (AID 2283596; active = hit-call score of the fitted dose curve at least 0.9, where 1 is the maximum). The method in brief:
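HCT116 p53-bla cells (4000/well) given compound in DMSO (217-fold dilution) after 5 h, incubated 16 h at 37C. CCF4-AM substrate 2 h at room temperature; 460/530 nm emission ratio, gain fitted against DMSO.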

Read-out in assay [17]: sulfotransferase 2A1 (SULT2A1), SULT2A1 (gene 6822)
Briefly: LTEA_HepaRG_SULT2A1: Life Technologies and Expression Analysis (LTEA) Assay for sulfotransferase 2A1 (SULT2A1) using HepaRG (AID 2283531). The conditions noted are these: mRNA level, 48 h; actives raise or lower the signal. The method in brief: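 Cells were plated and cultured 48 h, switched to serum-free induction medium, then dosed in duplicate for 48 h (8 concentrations, max 100 uM). RNA was isolated and SULT2A1 expression measured by qRT-PCR; gain or loss of signal fitted relative to DMSO.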

Read-out in assay [18]: Thyroid Hormone Responsive (THRSP), THRSP (gene 7069)
Briefly: LTEA_HepaRG_THRSP: Life Technologies and Expression Analysis (LTEA) Assay for Thyroid Hormone Responsive (THRSP) using HepaRG (AID 2283536). The conditions noted are these: mRNA level, 48 h; actives raise or lower the signal. The method in brief: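 Differentiated human HepaRG cells were exposed in duplicate for 48 h in serum-free induction medium to eight concentrations (top 100 uM, half-log steps, 0.5% DMSO). Expression was quantified by TaqMan qRT-PCR, normalized to ACTB, GAPDH and POLR2A, with bidirectional fitting against DMSO.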

Assay [19] is described as follows: ATG_XTT_Cytotoxicity: Cytotoxicity Assessment in the Attagene TRANS-FACTORIAL HepG2 Assay (AID 2283584; active = hit-call score of the fitted dose curve at least 0.9, where 1 is the maximum). The method, boiled down: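 Transfect HepG2 with GAL4-UAS reporter units, dose compound, incubate 24 h, then measure viable cell number by XTT. Fit concentration response against DMSO baseline.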

Sequence of Nuclear factor erythroid 2-related factor 2 (Homo sapiens) (Q16236 whole entry, looked up): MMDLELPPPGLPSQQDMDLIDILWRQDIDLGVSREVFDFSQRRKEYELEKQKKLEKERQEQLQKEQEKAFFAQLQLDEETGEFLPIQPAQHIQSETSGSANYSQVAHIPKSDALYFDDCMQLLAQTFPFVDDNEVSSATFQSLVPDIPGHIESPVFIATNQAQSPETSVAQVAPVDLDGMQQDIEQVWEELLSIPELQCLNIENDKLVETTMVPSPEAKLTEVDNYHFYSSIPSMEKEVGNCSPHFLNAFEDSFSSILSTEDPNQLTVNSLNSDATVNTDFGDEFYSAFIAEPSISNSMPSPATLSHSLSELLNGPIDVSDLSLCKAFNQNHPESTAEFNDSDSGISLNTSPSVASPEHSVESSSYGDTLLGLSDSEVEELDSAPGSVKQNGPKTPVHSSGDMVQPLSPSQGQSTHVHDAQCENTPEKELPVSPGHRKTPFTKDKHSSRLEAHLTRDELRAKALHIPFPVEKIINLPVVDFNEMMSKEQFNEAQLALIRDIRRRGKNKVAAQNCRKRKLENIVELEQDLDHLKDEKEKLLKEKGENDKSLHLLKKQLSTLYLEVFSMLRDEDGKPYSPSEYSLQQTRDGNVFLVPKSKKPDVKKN
Sequence of Signal transducer and activator of transcription 3 (Homo sapiens) (P40763 whole entry, looked up): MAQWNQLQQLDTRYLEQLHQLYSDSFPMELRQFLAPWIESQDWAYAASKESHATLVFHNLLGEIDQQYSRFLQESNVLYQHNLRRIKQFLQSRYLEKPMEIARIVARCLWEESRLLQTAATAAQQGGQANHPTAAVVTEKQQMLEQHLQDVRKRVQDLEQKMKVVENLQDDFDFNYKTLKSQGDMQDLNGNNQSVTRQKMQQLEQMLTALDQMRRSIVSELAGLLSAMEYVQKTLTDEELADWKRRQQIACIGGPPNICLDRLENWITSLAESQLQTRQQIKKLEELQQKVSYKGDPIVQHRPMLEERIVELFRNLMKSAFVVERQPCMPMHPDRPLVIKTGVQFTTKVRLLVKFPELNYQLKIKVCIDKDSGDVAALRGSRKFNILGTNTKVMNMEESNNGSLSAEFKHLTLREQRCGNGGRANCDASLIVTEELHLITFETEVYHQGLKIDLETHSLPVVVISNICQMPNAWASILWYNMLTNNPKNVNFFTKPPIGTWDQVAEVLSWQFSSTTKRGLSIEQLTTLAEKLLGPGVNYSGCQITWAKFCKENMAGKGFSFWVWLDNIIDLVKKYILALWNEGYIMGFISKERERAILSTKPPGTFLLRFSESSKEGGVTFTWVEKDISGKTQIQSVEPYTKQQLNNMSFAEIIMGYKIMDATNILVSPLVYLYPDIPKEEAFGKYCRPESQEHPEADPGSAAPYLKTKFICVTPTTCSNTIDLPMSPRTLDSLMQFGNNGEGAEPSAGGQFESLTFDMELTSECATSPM

As for `COc1ccc(OC(F)(F)F)cc1CN[C@H]1CCCN[C@H]1c1ccccc1`, the AC50 in assay [1] was 14.7 µM (active); in assay [3], 73.4 µM (active); in assay [7], 93.1 µM (active); in assay [8], 77.7 µM (active); in [9], 83.8 µM (active); in assay [10] it was 89.9 µM (active). Also, the AC50 was 73.6 µM (active) in assay [12] and 69.3 µM (active) in assay [13]. For the same molecule, the outcome in assay [2] is “inactive”; in assay [4], “inactive”; in assay [5] it was “inactive”; in assay [6] it was “inactive”; with TIMP1, TIMP1 (gene 7076), “inactive”; in assay [11], “inactive”. The result in assay [14] and in assay [15] was inactive.

In the case of `Oc1ccccc1O`, the molecule was called inactive in [1], in assay [2], in assay [3], in [4], in [5] and in [6]. For the same molecule, the outcome with TIMP1, TIMP1 (gene 7076) was “inactive”; in [7] it was “inactive”; in assay [8] it was “inactive”; in assay [9] it was “inactive”; in assay [10] it was “inactive”; in assay [11] it was “inactive”. Further, the molecule was called inactive in [12], in assay [13], in [14], in assay [15] and in assay [16]. Besides, the AC50 in assay [15] was 74.5 µM (active).

As to `Cc1occc(=O)c1O`, the result in assay [1], in assay [2], in assay [3], in assay [4], in assay [5] and in assay [6] was inactive. Moreover, the outcome in the assay with TIMP1, TIMP1 (gene 7076) is “inactive”; in assay [7] it was “inactive”; in assay [9] it was “inactive”; in [10], “inactive”; in assay [11] it was “inactive”; in assay [12] it was “inactive”.

As for `CCCCCCCC(=O)OC`, the call in [1], in assay [3], in assay [4], in assay [17], in assay [5] and in [6] was inactive. Also, the outcome with TIMP1, TIMP1 (gene 7076) is “inactive”; in [7], “inactive”; in [18], “inactive”; in [8] it was “inactive”; in [9], “inactive”; in [10] it was “inactive”. Besides, the molecule was classed as inactive in assay [11], in assay [12], in assay [19], in assay [13], in assay [14] and in [15]. In addition, in assay [16], the result was inactive.
